About 79,000 compounds went through this panel and 15% of them were active in at least one assay; those are over-represented in the sample as a whole. Activity calls are given as the source filed them. Cut-off read from the data, not from the text of the source: active = growth inhibition above about 70%; inactive = the rest.
Experiment: NCI Yeast Anticancer Drug Screen. Data for the rad18 strain (AID 177)
Conditions: S. cerevisiae rad18 mutant growth inhibition, active compounds read high
Protocol: Growth inhibition of yeast strains with defined genetic alterations is measured as a screen for potential anti-cancer activity. Selected strains with alterations in DNA damage repair or cell cycle control were exposed to compounds and growth inhibition was measured relative to vehicle treated controls. The strain used in this assay is rad18

Measured: growth inhibition

C[C@H](CCC1=NC(C)(C)CO1)C1CCC2[C@@H]3C(O)C[C@@H]4CC(O)CC[C@]4(C)C3CC[C@@]21C (stereo not given in full)
inactive: at 1.2 µM -5% | at 3.7 µM -6% | at 11.0 µM -6%
active: at 33.0 µM 96% | at 100.0 µM 99%

Nc1ccc2cc(Br)ccc2c1Br
inactive: at 1.2 µM -4% | at 3.7 µM -1% | at 11.0 µM 7% | at 33.0 µM -3% | at 100.0 µM 20%

OC(CC(O)(C(F)(F)F)C(F)(F)F)c1ccc(C(O)CC(O)(C(F)(F)F)C(F)(F)F)cc1 (stereo not given)
active: at 11.0 µM 91% | at 33.0 µM 98% | at 100.0 µM 97%
inactive: at 1.2 µM 40% | at 3.7 µM 41%

O=C1c2ccccc2-c2cc3ccccc3c(=O)n21
inactive: at 1.2 µM -22% | at 3.7 µM -17% | at 11.0 µM 28% | at 33.0 µM 63% | at 100.0 µM 59%

CC1(C)CC(=O)C(C(=O)Nc2cccs2)=C(O)C1
inactive: at 1.2 µM 1% | at 3.7 µM 1% | at 11.0 µM 7% | at 33.0 µM 48%
active: at 100.0 µM 99%

CC(=O)N1C=Cc2c(c(C)c3c([nH]c4ccccc43)c2C)C1
inactive: at 1.2 µM 23% | at 3.7 µM 44%
active: at 11.0 µM 91% | at 33.0 µM 96% | at 100.0 µM 96%

CCN(CC)CCNc1ccc2nc(C)n3c4ccc(O)cc4c(=O)c1c23
inactive: at 1.2 µM 0% | at 3.7 µM 0% | at 11.0 µM -4% | at 33.0 µM -13% | at 100.0 µM -22%

Cc1ccc(S(=O)(=O)Nc2cccc3cccnc23)cc1
active: at 33.0 µM 74% | at 100.0 µM 71%
inactive: at 1.2 µM 9% | at 3.7 µM 4% | at 11.0 µM 25%
